Results published in PubChem BioAssay (NCATS).
“And” between values parts separate entries of the source, which are not always exact repeats. Equal values may be shown once. Inconclusive results are not listed. Values without a mark were called inactive. The source made the active and inactive calls. The call rests on the fitted dose curve; in most records, active means well fitted curve in the direction sought with a large enough effect; inconclusive means small, poorly fitted or top-dose-only effect, or another doubt; inactive means no such curve, though single readings can be large; an effect the other way counts as inactive or inconclusive.

target: Furin (Homo sapiens) (UniProt P09958); experiment: Furin counterscreen qHTS for Zika virus inhibitors (AID 1347149); details: furin enzymatic counterscreen, fluorogenic substrate; series mostly up to 114 µM; activity change, negative = inhibition: at the top concentration;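 on activity change, negative = inhibition: purified recombinant full-length human furin enzyme at 5 nM; fluorescence gain from furin cutting a BOC-RVRR-AMC peptide substrate over 15 min; top concentration of the series differs between compounds; plate controls were no-inhibitor control for no effect and no-enzyme control for full effect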
Sequence (P09958 whole entry, looked up): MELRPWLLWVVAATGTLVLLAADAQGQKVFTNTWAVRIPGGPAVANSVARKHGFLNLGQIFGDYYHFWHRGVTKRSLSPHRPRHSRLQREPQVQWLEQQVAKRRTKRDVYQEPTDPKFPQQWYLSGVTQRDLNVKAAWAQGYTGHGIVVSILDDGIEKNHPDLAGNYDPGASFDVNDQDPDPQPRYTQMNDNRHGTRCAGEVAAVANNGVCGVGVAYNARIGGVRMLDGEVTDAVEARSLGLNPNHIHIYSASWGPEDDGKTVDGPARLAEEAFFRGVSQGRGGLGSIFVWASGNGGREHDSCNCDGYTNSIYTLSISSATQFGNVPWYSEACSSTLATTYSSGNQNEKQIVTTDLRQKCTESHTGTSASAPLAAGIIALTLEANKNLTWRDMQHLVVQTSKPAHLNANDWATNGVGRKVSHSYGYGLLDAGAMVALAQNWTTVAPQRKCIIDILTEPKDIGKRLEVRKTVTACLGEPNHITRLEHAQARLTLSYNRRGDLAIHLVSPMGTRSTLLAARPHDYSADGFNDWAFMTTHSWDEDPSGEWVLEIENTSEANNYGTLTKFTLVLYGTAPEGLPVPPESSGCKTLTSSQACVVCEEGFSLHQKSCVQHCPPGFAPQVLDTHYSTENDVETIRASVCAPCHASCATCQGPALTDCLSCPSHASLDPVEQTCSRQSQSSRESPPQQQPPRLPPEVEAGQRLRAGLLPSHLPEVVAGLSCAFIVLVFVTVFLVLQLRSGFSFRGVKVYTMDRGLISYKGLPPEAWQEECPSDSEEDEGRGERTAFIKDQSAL
Method in brief: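 Fluorogenic cleavage of BOC-RVRR-AMC (2 microM final, Km ~15 µM) was monitored (ex 340, em 450 nm) at 37C after 15 min RT preincubation of 5 nM furin with compounds in HEPES pH 7.0 buffer with CaCl2 and Triton X-100. Percent inhibition was fitted to a 4-parameter Hill curve.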
Further: nearly all actives have a fitted effect of over 70% in size.
Potency means the concentration at half of the fitted maximal effect.

**Q.** For `CCS(=O)(=O)c1cccc(-c2cc(C(=O)NC3CCN(C)CC3)c(C)c3[nH]c4ncc(C)cc4c23)c1`, which Potency is on record?
**A.** 24.1 µM (active)

**Q.** With `CC(C)c1ccccc1Cc1cc(C(=O)Nc2ccc(S(=O)(=O)c3ccccc3C(C)(C)C)cc2)c(O)c(O)c1O` as the molecule, how does the “activity change, negative = inhibition” value read?
**A.** -2.74%

**Q.** `N#Cc1c(O)c2c(-c3ccc(-c4ccccc4O)cc3)csc2[nH]c1=O` was tested. Which Potency did it give?
**A.** inactive

**Q.** How did the Potency turn out when `CCOC(=O)C1=C(C)NC2=C(C(=O)CC(C)(C)C2)C1c1ccc(-c2ccccc2)cc1` (centres undefined) was run?
**A.** 19.2 µM (active)

**Q.** How did the Potency turn out when `Cc1cc(CN2CCN(c3c(Br)cnc4nc(-c5ccc(N6CCN(C)CC6)cc5)[nH]c34)CC2)no1` was run?
**A.** 24.1 µM (active)

**Q.** `CN1CCC(CNc2ccc3ncc(-c4cccc(OC(F)(F)F)c4)n3n2)CC1` was tested. Which Potency did it give?
**A.** 21.5 µM (active)

**Q.** With `CCN(CC)CCCCNc1ncc2cc(-c3cc(OC)cc(OC)c3)c(NC(=O)NC(C)(C)C)nc2n1` as the molecule, how does the Potency read?
**A.** 24.1 µM (active)

**Q.** `O=c1c2ccccc2nc2n1CCc1c-2[nH]c2ccccc12` was tested. Which Potency did it give?
**A.** 42.9 µM (active)

**Q.** `O=C(O)C1(Cc2cccc(Nc3nccs3)n2)CCC(Oc2cccc(Cl)c2F)CC1` (centres undefined) was tested. Which “activity change, negative = inhibition” value did it give?
**A.** -0.0046%

system: Zika virus NS2B-NS3 protease (linked construct); experiment: Confirmatory screen NINDS AMC qHTS for Zika virus inhibitors (AID 1347152); details: Purified linked NS2B-NS3, AMC substrate fluorescence; series mostly up to 110 µM; activity change, negative = inhibition: at the top concentration;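 on activity change, negative = inhibition: top concentration of the series differs between compounds; 0% = no-inhibitor control and -100% = no-enzyme control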
Method in brief: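 IC50s from 4-parameter Hill fits of percent inhibition, based on AMC fluorescence gain (340/450 nm) over 15 min with 10 microM Bz-Nle-KRR-AMC. Enzyme: 1 nM linked NS2B-NS3 in Tris-HCl pH 8.0; 15-min compound preincubation.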

**Q.** With `CCS(=O)(=O)c1cccc(-c2cc(C(=O)NC3CCN(C)CC3)c(C)c3[nH]c4ncc(C)cc4c23)c1` as the molecule, how does the Potency read?
**A.** 24.1 µM (active)

**Q.** With `CC(C)c1ccccc1Cc1cc(C(=O)Nc2ccc(S(=O)(=O)c3ccccc3C(C)(C)C)cc2)c(O)c(O)c1O` as the molecule, how does the “activity change, negative = inhibition” value read?
**A.** -5.52%

**Q.** `N#Cc1c(O)c2c(-c3ccc(-c4ccccc4O)cc3)csc2[nH]c1=O` was tested. Which Potency did it give?
**A.** 4.82 µM (active) and 8.79 µM (active)

**Q.** How did the Potency turn out when `CCOC(=O)C1=C(C)NC2=C(C(=O)CC(C)(C)C2)C1c1ccc(-c2ccccc2)cc1` (centres undefined) was run?
**A.** 17.1 µM (active)

**Q.** For `Cc1cc(CN2CCN(c3c(Br)cnc4nc(-c5ccc(N6CCN(C)CC6)cc5)[nH]c34)CC2)no1`, which Potency is on record?
**A.** 34.1 µM (active)

**Q.** With `COc1cc(C(=O)NS(=O)(=O)c2ccccc2C)ccc1Cc1cn(C)c2ccc(NC(=O)OC3CCCC3)cc12` as the molecule, how does the Potency read?
**A.** 9.61 µM (active)

**Q.** Which Potency does the source give for `CN1CCC(CNc2ccc3ncc(-c4cccc(OC(F)(F)F)c4)n3n2)CC1` here?
**A.** 27.1 µM (active)

**Q.** With `O=c1c2ccccc2nc2n1CCc1c-2[nH]c2ccccc12` as the molecule, how does the Potency read?
**A.** 24.1 µM (active)

system: Zika virus NS2B-NS3 protease (unlinked complex); experiment: Confirmatory screen GU AMC qHTS for Zika virus inhibitors (AID 1347153); details: Recombinant NS2B-NS3 protease, AMC substrate fluorescence; series mostly up to 57.1 µM; activity, negative = inhibition: at the top concentration;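 on activity, negative = inhibition: percent inhibition with 0% = no inhibitor control and 100% = no enzyme control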
Method in brief: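 Unlinked enzyme 25 nM, Tris pH 8.0/0.01% Tween 20; cpd 15 min RT, dark; + AMC substrate 10 µM (Km 18.3 µM); 340/450 nm read at t0 and 15 min; % inhibition → 4-param fit.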

**Q.** For `CCS(=O)(=O)c1cccc(-c2cc(C(=O)NC3CCN(C)CC3)c(C)c3[nH]c4ncc(C)cc4c23)c1`, which Potency is on record?
**A.** 24.1 µM (active)

**Q.** With `CC(C)c1ccccc1Cc1cc(C(=O)Nc2ccc(S(=O)(=O)c3ccccc3C(C)(C)C)cc2)c(O)c(O)c1O` as the molecule, how does the “activity, negative = inhibition” value read?
**A.** -10.4% [at 111 µM]

**Q.** With `N#Cc1c(O)c2c(-c3ccc(-c4ccccc4O)cc3)csc2[nH]c1=O` as the molecule, how does the Potency read?
**A.** 9.61 µM (active)

**Q.** With `COc1cc(C(=O)NS(=O)(=O)c2ccccc2C)ccc1Cc1cn(C)c2ccc(NC(=O)OC3CCCC3)cc12` as the molecule, how does the Potency read?
**A.** 17.1 µM (active)

**Q.** With `CCN(CC)CCCCNc1ncc2cc(-c3cc(OC)cc(OC)c3)c(NC(=O)NC(C)(C)C)nc2n1` as the molecule, how does the “activity, negative = inhibition” value read?
**A.** -18.5%

system: Zika virus NS2B-NS3 protease; experiment: Primary screen GU AMC qHTS for Zika virus inhibitors (AID 1347154); details: Zika NS2B-NS3 unlinked protease, AMC fluorogenic substrate; series mostly up to 54.1 µM; activity change, negative = inhibition: at the top concentration;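 on activity change, negative = inhibition: 0% = no-inhibitor control and -100% = no-enzyme control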
Method in brief: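 Unlinked Zika NS2B hydrophilic domain–NS3 protease complex at 25 nM in 10 mM Tris-HCl pH 8.0, 0.01% Tween 20, with an AMC peptide substrate. Fluorescence change (340/450 nm) over 15 min at room temperature, normalized to controls, fitted to 4-parameter Hill.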

**Q.** For `CC(C)(O)CCc1ccc(OCc2cc(-c3cccc(OC(F)F)c3)c3ncccc3c2)cc1`, which “activity change, negative = inhibition” value is on record?
**A.** -1.92%

**Q.** With `CCS(=O)(=O)c1cccc(-c2cc(C(=O)NC3CCN(C)CC3)c(C)c3[nH]c4ncc(C)cc4c23)c1` as the molecule, how does the Potency read?
**A.** 24.1 µM (active)

**Q.** With `OCc1ccc(-c2ccc(-c3ccc(CO)s3)o2)s1` as the molecule, how does the Potency read?
**A.** 26.7 µM (active)

**Q.** `COC(=O)C1=C(C)NC(C)=C(C(=O)OCCN2CCN(C(c3ccccc3)c3ccccc3)CC2)C1c1cccc([N+](=O)[O-])c1` (centres undefined) was tested. Which “activity change, negative = inhibition” value did it give?
**A.** -15.5%

**Q.** How did the “activity change, negative = inhibition” value turn out when `CCc1c2c(nc3ccc(O)cc13)-c1cc3c(c(=O)n1C2)COC(=O)[C@]3(O)CC` was run?
**A.** 7.89%

**Q.** How did the “activity change, negative = inhibition” value turn out when `Nc1ccn([C@@H]2CS[C@H](CO)O2)c(=O)n1` was run?
**A.** -0.0353% [at 104 µM]

**Q.** Which Potency does the source give for `CC(C)c1ccccc1Cc1cc(C(=O)Nc2ccc(S(=O)(=O)c3ccccc3C(C)(C)C)cc2)c(O)c(O)c1O` here?
**A.** 17.1 µM (active)

**Q.** For `COc1ccc(OC)c(-c2nnc3ccc(-c4ccc(OC)c(O[C@@H]5CCOC5)c4)nn23)c1`, which “activity change, negative = inhibition” value is on record?
**A.** 25%

**Q.** How did the “activity change, negative = inhibition” value turn out when `NCC(=O)Nc1ccc(-n2nc(C(F)(F)F)cc2-c2ccc3c(ccc4ccccc43)c2)cc1` was run?
**A.** 0.187%

**Q.** How did the “activity change, negative = inhibition” value turn out when `COc1cc(OC2CCN(C)CC2)ccc1Nc1ncc2c(n1)n(C1CCCC1)c(=O)n2C` was run?
**A.** 8.88%

**Q.** `O=C(NCCS(=O)(=O)c1ccc(C(F)(F)F)cn1)c1ccc(Cl)cc1` was tested. Which “activity change, negative = inhibition” value did it give?
**A.** 8.25%

**Q.** With `CC[C@H](CO)Nc1nc(NCc2ccccc2)c2ncn(C(C)C)c2n1` as the molecule, how does the Potency read?
**A.** inactive

**Q.** How did the Potency turn out when `N#Cc1c(O)c2c(-c3ccc(-c4ccccc4O)cc3)csc2[nH]c1=O` was run?
**A.** 8.57 µM (active)

**Q.** How did the “activity change, negative = inhibition” value turn out when `COc1cc(C)c(Sc2cnc(NC(=O)c3ccc(CNC(C)C(C)C)cc3)s2)cc1C(=O)N1CCN(C(C)=O)CC1` (centres undefined) was run?
**A.** -6%

**Q.** For `COc1cc(C(C)C)c2c(c1)S(=O)(=O)N(COc1cc(=O)n3cccc(OCCN4CCCCC4)c3n1)C2=O`, which Potency is on record?
**A.** inactive

**Q.** Which Potency does the source give for `CCOC(=O)C1=C(C)NC2=C(C(=O)CC(C)(C)C2)C1c1ccc(-c2ccccc2)cc1` (centres undefined) here?
**A.** 17.1 µM (active)

**Q.** How did the “activity change, negative = inhibition” value turn out when `Cn1c2cc(S(C)=O)sc2c2cnn(Cc3cccc(N)c3)c(=O)c21` (centres undefined) was run?
**A.** -7.94%

**Q.** For `Cc1cc(CN2CCN(c3c(Br)cnc4nc(-c5ccc(N6CCN(C)CC6)cc5)[nH]c34)CC2)no1`, which Potency is on record?
**A.** 24.1 µM (active)

**Q.** With `COc1cc(C(=O)NS(=O)(=O)c2ccccc2C)ccc1Cc1cn(C)c2ccc(NC(=O)OC3CCCC3)cc12` as the molecule, how does the Potency read?
**A.** 12.6 µM (active)

**Q.** Which Potency does the source give for `CN1CCC(CNc2ccc3ncc(-c4cccc(OC(F)(F)F)c4)n3n2)CC1` here?
**A.** 24.1 µM (active)

**Q.** Which “activity change, negative = inhibition” value does the source give for `Cc1cn(-c2cc(NC(=O)c3ccc(C)c(Nc4nccc(-c5cccnc5)n4)c3)cc(C(F)(F)F)c2)cn1` here?
**A.** 10.6%

**Q.** Which activity change, negative = inhibition does the source give for `COc1ccc(CC2c3cc(OC)c(OC)cc3CC[N+]2(C)CCC(=O)OCCCCCOC(=O)CC[N+]2(C)CCc3cc(OC)c(OC)cc3C2Cc2ccc(OC)c(OC)c2)cc1OC` (centres undefined) here?
**A.** 4.96% [at 6.83 µM]

**Q.** How did the Potency turn out when `CCN(CC)CCCCNc1ncc2cc(-c3cc(OC)cc(OC)c3)c(NC(=O)NC(C)(C)C)nc2n1` was run?
**A.** 21.5 µM (active)

**Q.** Which “activity change, negative = inhibition” value does the source give for `O=C(O)CO.[NH2-].[NH2-].[Pt+2]` here?
**A.** 13.1%

**Q.** For `O=c1c2ccccc2nc2n1CCc1c-2[nH]c2ccccc12`, which Potency is on record?
**A.** 30.4 µM (active)

**Q.** `O=C(c1cncc(Br)c1)N1CCC(N2CCCC2)CC1` was tested. Which “activity change, negative = inhibition” value did it give?
**A.** -1.22%

**Q.** With `CCOc1cc2ncc(C#N)c(Nc3ccc(F)c(Cl)c3)c2cc1NC(=O)C=CCN(C)C` as the molecule, how does the “activity change, negative = inhibition” value read?
**A.** 17.2%

**Q.** How did the Potency turn out when `CC(C)=CCCC(C)=CCCC(C)=CCSc1ccccc1C(=O)O` was run?
**A.** 13.6 µM (active)

**Q.** How did the “activity change, negative = inhibition” value turn out when `O=C(O)[C@H](Cc1c[nH]c2ccccc12)N1C(=O)c2ccccc2C1=O` was run?
**A.** 14.3% [at 104 µM]

**Q.** How did the “activity change, negative = inhibition” value turn out when `Nc1ccc(S(=O)(=O)Nc2ncccn2)cc1` was run?
**A.** 10%

**Q.** Which “activity change, negative = inhibition” value does the source give for `c1cc(-c2cnn3cc(-c4ccc(OCCN5CCCCC5)cc4)cnc23)ccn1` here?
**A.** -21.5%

**Q.** How did the “activity change, negative = inhibition” value turn out when `Cc1nc2ccc(CN(C)c3ccc(C(=O)N[C@@H](CCC(=O)O)C(=O)O)s3)cc2c(=O)[nH]1` was run?
**A.** -9.95%

**Q.** How did the “activity change, negative = inhibition” value turn out when `CN[C@H]1CCc2cc(OC)c(OC)c(OC)c2-c2ccc(OC)c(=O)cc21` was run?
**A.** 1.91%

**Q.** For `C[C@]12CC[C@H](O)CC1=CCC1C2CC[C@]2(C)C(n3cnc4ccccc43)=CCC12` (some centres undefined), which “activity change, negative = inhibition” value is on record?
**A.** -4.14%

**Q.** `O=c1[nH]c(=O)n(C2CCCO2)cc1F` (centres undefined) was tested. Which “activity change, negative = inhibition” value did it give?
**A.** -3.66% [at 104 µM]

**Q.** How did the “activity change, negative = inhibition” value turn out when `CC(=O)SC[C@@H](C)C(=O)N1CCC[C@H]1C(=O)N[C@@H](Cc1ccccc1)C(=O)O` was run?
**A.** -0.938%

**Q.** Which “activity change, negative = inhibition” value does the source give for `CCC[C@H](NC(=O)C(C#N)=Cc1cccc(Br)n1)c1ccccc1` here?
**A.** 1.62%
